In article PMC4336329 (PLoS ONE, 2015):
The campaign covered roughly 310,000 compounds. About 14,000 (4.5%) showed an effect of 50% or more. Effects have a minus sign here. This excerpt belongs to a sample that is enriched for strong results.

Target: human ether-à-go-go-related gene (hERG) potassium channel (human, UniProt Q12809)
Assay: primary screen, population patch clamp on CHO cells stably expressing hERG; higher = less effect of the substance
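Note: peak tail current of the secondary pulse compared with the same well before compound.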

Sequence of human ether-à-go-go-related gene (hERG) potassium channel (Q12809 whole entry, looked up): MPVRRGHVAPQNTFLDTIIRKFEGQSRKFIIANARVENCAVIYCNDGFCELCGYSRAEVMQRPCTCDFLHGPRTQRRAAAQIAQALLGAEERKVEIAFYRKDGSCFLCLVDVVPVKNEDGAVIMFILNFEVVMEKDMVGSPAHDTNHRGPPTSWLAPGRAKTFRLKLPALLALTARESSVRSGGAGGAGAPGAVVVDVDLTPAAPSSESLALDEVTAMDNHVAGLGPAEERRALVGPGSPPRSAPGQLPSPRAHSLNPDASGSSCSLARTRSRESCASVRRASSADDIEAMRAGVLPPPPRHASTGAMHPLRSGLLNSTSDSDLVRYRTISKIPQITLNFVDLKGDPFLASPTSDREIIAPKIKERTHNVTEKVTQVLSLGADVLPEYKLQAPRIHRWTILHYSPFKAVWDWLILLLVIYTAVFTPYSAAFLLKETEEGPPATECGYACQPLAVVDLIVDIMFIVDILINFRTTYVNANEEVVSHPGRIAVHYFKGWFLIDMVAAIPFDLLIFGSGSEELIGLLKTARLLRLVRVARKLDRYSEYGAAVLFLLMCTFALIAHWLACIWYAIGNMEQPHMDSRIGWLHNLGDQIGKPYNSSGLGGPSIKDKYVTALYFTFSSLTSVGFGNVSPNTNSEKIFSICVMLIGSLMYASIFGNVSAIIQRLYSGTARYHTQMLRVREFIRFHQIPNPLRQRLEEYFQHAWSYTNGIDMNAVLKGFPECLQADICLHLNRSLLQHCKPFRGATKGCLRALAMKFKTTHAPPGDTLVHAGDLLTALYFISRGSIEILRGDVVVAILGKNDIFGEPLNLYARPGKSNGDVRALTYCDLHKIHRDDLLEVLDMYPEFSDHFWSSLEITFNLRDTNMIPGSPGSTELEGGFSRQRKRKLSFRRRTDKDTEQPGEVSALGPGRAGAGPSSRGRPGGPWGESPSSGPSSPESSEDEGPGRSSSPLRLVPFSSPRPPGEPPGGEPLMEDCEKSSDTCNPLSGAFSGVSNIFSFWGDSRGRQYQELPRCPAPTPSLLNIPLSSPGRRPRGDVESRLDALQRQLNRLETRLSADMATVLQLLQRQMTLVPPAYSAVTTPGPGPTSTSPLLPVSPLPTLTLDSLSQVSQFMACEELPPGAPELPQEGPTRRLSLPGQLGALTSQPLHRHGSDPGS

Compound | hERG current change (%, negative = inhibition) at 10uM
CN(C)CCCN=Cc1c(O)n(Cc2ccccc2)c(=O)c2ccccc12 | -64.5%
CC(C)NC(=S)N(CCc1ccncc1)C(C)C | 17.3%
O=C(NC1CCN(Cc2ccccc2)CC1)C1CCN(S(=O)(=O)c2cccc([N+](=O)[O-])c2)CC1 | -8.03%
O=C(NCC(=O)N1CCN(c2ccccc2F)CC1)c1ccc(Br)o1 | -39.1%
CCOc1ccccc1CN1CCC(O)CC1 | 12.1%
COc1ccc(NC(=O)COC(=O)CCCC2=NS(=O)(=O)c3ccccc3N2)cc1Cl | 38.8%
CC1CC(C)CN(CCCNC(=O)c2csc3c2CCCC3)C1 (stereo not drawn) | -65%
Cc1ccc(CNC(=O)CCC(=O)N2CC(C)Oc3ccccc32)cc1 (stereo not drawn) | -28%
COc1ccc(-c2nnc(OC)c3ccccc23)cc1 | -7.99%
O=C(CN1C(=O)NC(c2ccccc2)(c2ccccc2)C1=O)N1CCN(c2ccc(F)cc2)CC1 | -68.4%
O=C(CCc1ccccc1)NCC(=O)N/N=C/c1ccc(O)cc1O | -8.41%
Cl.c1ccc(SCCN2CCN(c3ccccc3)CC2)cc1 | -10.9%
COc1ccc(OC)c(Nc2ccc(Nc3cc(OC)ccc3OC)nn2)c1 | -2.07%
COc1cc(/C=C/C(=O)NC(C)C2CC3CCC2C3)cc(OC)c1OC (stereo not drawn) | 10.6%
O=S(=O)(c1ccc(Cl)cc1)N1CCN(C(=S)Nc2ccccc2F)CC1 | 2.92%
O=C(C1CCCCC1)N1CCC(c2nc3ccccc3[nH]2)CC1 | -5.51%
COc1ccc(CCn2c(=O)[nH]c3cc(C(=O)NCCN4CCOCC4)ccc3c2=O)cc1OC | 0.353%
CCN(CC)CCCN(Cc1cc2cc3c(cc2[nH]c1=O)OCO3)C(=S)Nc1ccccc1OC | -10.5%
CCCCN(C)Cc1c(C(=O)N2CCc3ccccc3C2)nc2ccc(Cl)cn12 | -50.1%
CCOc1ccccc1NC1=C(Cl)C(=O)N(c2ccc(OC)cc2)C1=O | -10.4%
COc1cccc(C2=CC(=O)C[C@H](c3ccc(OC)c(OC)c3)C2)c1 | -40%

Compound | hERG current change (%, negative = inhibition) at 10uM
Cc1cccc(N2CCN(C(=O)COc3ccc4ccc(=O)oc4c3)CC2)c1C | 5.66%
Cc1cc(C(=O)NCCN2C(=O)S/C(=C\c3cccs3)C2=O)ccc1[N+](=O)[O-] | -1.91%
CCN(CC)c1ccc(CNc2nc3ccccc3n2C(C)C)cc1 | 1.88%
CCOP(=O)(OCC)C(Nc1cccc([N+](=O)[O-])c1)c1ccccc1 (stereo not drawn) | -18.4%
CN(C)CCCSc1nc(-c2ccccc2)nc2c1CCC2 | -50.3%
O=C1COc2ccc(N3C(=O)c4ccccc4C3=O)cc2N1 | 27.5%
OCC1(CCc2ccccc2)CCN(C/C=C/c2ccccc2)CC1 | -80.9%
COc1ccc(CN2CCN(C)CC2)cc1OCc1ccccc1 | -19%
CC(=O)c1ccc(N2CCN(C(=O)/C=C/c3ccc4ccccc4n3)CC2)cc1 | -54.4%
CSc1nnc(-c2ccc(Cl)cc2Cl)o1 | 1.62%
O=c1n(-c2cccc(Cl)c2)c(=O)n2n1CCC2 | -6.81%
CCOC(=O)C1(CCCc2ccccc2)CCN(Cc2ccn[nH]2)CC1 | -73%
CCOc1ccc(CN2CCN(Cc3ccc(C)o3)CC2CCO)cc1 (stereo not drawn) | -104%
O=C(NCc1ccco1)/C(=C\c1cccnc1)NC(=O)c1ccccc1F | -51.1%
COc1ccc(C(=O)N/C(=C\c2ccc(Cl)cc2)C(=O)NCC2CCCO2)cc1 (stereo not drawn) | -38%
CCOC(=O)C1(Cc2ccccc2C(F)(F)F)CCN(C(C)CSC)CC1 (stereo not drawn) | -48.2%
Fc1ccccc1N1CCN(C2CCCN(Cc3cccc(C(F)(F)F)c3)C2)CC1 (stereo not drawn) | -52.1%
Cc1ccc(-c2nnc(N)o2)cc1 | 9.43%
CN(C)c1nc(-c2ccccc2)nc(-c2ccc(Cl)cc2)c1C#N | 8.49%
C(=N\N(Cc1ccccc1)c1ccccc1)/c1ccco1 | -11.5%
C[C@]12CC[C@@H]3c4ccc(OS(=O)(=O)[O-])cc4CC[C@H]3[C@@H]1CCC2=O.[Na+] | 16.9%

Compound | hERG current change (%, negative = inhibition) at 10uM
CCN(CC)CCN(C(=O)Cn1nnc(-c2ccc(OC)c(OC)c2)n1)C(C(=O)NC1CCCC1)c1ccc(F)cc1 (stereo not drawn) | -35.1%
C=CCNC(=O)c1ccc(Cl)cc1Cl | 11.8%
COc1ccc(CCNC(=O)C(=O)NCC2CCCO2)cc1 (stereo not drawn) | -0.535%
CCc1cccc2c(C(=O)CSc3nncn3C)c[nH]c12 | 7.69%
COc1cccc(-c2ccc(NC(=O)C3CCCN(Cc4cnc(C)s4)C3)cc2)c1 (stereo not drawn) | 2.11%
COc1ccc(C2C3=C(CC(C)(C)CC3=O)N(CC(=O)O)C3=C2C(=O)CC(C)(C)C3)cc1OC | 2.83%
Cc1ccccc1NC(=O)COC(=O)Cc1ccsc1 | 12.7%
Cc1c(NC(=O)C(C)N2CC(C)OC(C)C2)c(=O)n(-c2ccccc2)n1C (stereo not drawn) | 9.21%
CCC(C)NC(=O)Cn1nc(C(F)(F)F)c2c1CCC2 (stereo not drawn) | 1.83%
O=C(Nc1ccccc1Cl)C1CCN(S(=O)(=O)c2cccc3nonc23)CC1 | 16%
COC(=O)CSc1ccsc1C(=O)O | 5.72%
Cc1ccc(CCNC(=O)c2nc(CS(=O)(=O)c3ccc(Cl)cc3)no2)cc1 | 31.6%
COc1ccc(C(=O)C2CCN(C(=S)NCC3CCCO3)CC2)cc1 (stereo not drawn) | -7.23%
COc1ccc(OC)c(NC(=O)c2ccccc2N(C)S(=O)(=O)c2ccc(C)cc2)c1 | -9.39%
CC(=O)N1CCN(c2ccccc2NC(=O)c2ccc(Br)o2)CC1 | -54.4%
CC1(C)CC(NC(=S)NC(=O)c2cc(Br)ccc2Cl)CC(C)(C)N1 | -53.3%
COCCCN1C(=O)C(O)=C(C(C)=O)C1c1cccc(F)c1 (stereo not drawn) | 7.18%
COc1ccc(-c2csc(N(Cc3ccco3)C(=O)c3cccs3)n2)cc1 | -3.17%
CCOc1cccc2sc(N(CCN(CC)CC)C(=O)c3ccc(S(=O)(=O)N4CCCCC4)cc3)nc12.Cl | -62.4%
O=C(COc1ccccc1-c1ccccc1)NCc1ccco1 | -28%
Cc1ccc(-n2c(O)c(C=N)c(=O)n(-c3ccc(C)cc3)c2=O)cc1 | -8.85%

Compound | hERG current change (%, negative = inhibition) at 10uM
CCN(CC)CCNC(=O)CSc1c2c(nc3cc(Cl)ccc13)CCCC2 | -64.1%
N#CCCn1cc(C(=O)Nc2ccc(C(=O)O)cc2)c(-c2cccs2)n1 | 21%
COc1ccc(S(=O)(=O)N2CCOCC2)cc1NC(=O)CSc1ccccc1 | -53.9%
CC1CCCCN1C(=O)CSc1nnc(-c2ccco2)o1 (stereo not drawn) | 2.08%
COc1ccccc1CNC(=O)c1ccc(OC(C)C)cc1 | 17.6%
O=C(Nc1ccc2c(c1)CCC2)C1CCN(c2ncccn2)CC1 | 20.6%
Cc1nc([N+](=O)[O-])c(SCC(O)CCl)n1Cc1ccc(Cl)cc1 (stereo not drawn) | -59.9%
CCN1CCN(C(=S)Nc2ccc3nc(N4CCN(CC)CC4)cc(C)c3c2)CC1 | -13.9%
COc1ccc(CN2C(=O)c3oc4ccccc4c(=O)c3C2c2ccc(O)c(OC)c2)cc1 (stereo not drawn) | 4.88%
COc1ccc(CCNC(=O)C(=O)NCCCN2CCOCC2)cc1 | 7.99%
Cc1ccc([N+](=O)[O-])c(NC(=O)COC(=O)C2CC3CCCC(C2)C3=O)c1C (stereo not drawn) | 13.8%
CCN(CC)c1ccc(CNc2nc3ccccc3n2CC)cc1 | -23.5%
Cc1ccc(NC(=O)[C@@H]2CCCN2C(=O)c2cccs2)cc1S(=O)(=O)N1CCCCC1 | -63.9%
COc1cc(C(=O)OCc2cc(=O)c(O)co2)ccc1OC(F)F | -12.9%
Cc1cc(=O)oc2cc(OCC(=O)NC3CCCC3)ccc12 | -67.2%
COc1cc(NC(=O)CN2C(=O)NC3(CCOc4ccccc43)C2=O)cc(OC)c1 (stereo not drawn) | -3.2%
CCN(CC(=O)Nc1cc(Cl)ccc1C)C(=O)c1cc([N+](=O)[O-])ccc1N1CCOCC1 | -18.5%
O=C(c1ccc2c3c(cccc13)CC2)C1CCCN(C(=O)c2cccnc2)C1 (stereo not drawn) | -19.4%
